Experimental data taken from PubChem BioAssay (Tox21).
Several values for one entry are separate records, joined by “and”; a condition that tells them apart may be missing. Identical values can stand only once. Records with an inconclusive call do not appear. A call without a number means that no potency is given here. More than one record can exist for a structure, and the calls need not agree. Activity calls are given as the source filed them. Unless noted, the call rests on the fitted dose curve.

What was measured:
[1] = qHTS assay to identify small molecule antagonists of the sonic hedgehog signaling (Shh) pathway (AID 1259369); further: nearly all actives have a fitted effect of over 45% in size; further: potency means the concentration at half of the fitted maximal effect
In short: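 Antagonist mode: compound added to 3T3 Gli1-Luc cells followed by conditioned-medium stimulation, 24 h at 37 C, 5% CO2. Inhibition taken as loss of Gli1-driven luciferase luminescence.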

[2] = target: Estrogen receptor beta (Homo sapiens) (UniProt Q92731); experiment: qHTS assay to identify small molecule antagonists of the estrogen receptor beta (ER-beta) signaling pathway (AID 1259378; active means well fitted inhibition curve with a large enough effect in the signal ratio in the repeat runs, not every such curve was filed as active; the % refers to the signal ratio; further: potency means the concentration at half of the fitted maximal effect)
Sequence of Estrogen receptor beta (Homo sapiens) (Q92731 whole entry, looked up): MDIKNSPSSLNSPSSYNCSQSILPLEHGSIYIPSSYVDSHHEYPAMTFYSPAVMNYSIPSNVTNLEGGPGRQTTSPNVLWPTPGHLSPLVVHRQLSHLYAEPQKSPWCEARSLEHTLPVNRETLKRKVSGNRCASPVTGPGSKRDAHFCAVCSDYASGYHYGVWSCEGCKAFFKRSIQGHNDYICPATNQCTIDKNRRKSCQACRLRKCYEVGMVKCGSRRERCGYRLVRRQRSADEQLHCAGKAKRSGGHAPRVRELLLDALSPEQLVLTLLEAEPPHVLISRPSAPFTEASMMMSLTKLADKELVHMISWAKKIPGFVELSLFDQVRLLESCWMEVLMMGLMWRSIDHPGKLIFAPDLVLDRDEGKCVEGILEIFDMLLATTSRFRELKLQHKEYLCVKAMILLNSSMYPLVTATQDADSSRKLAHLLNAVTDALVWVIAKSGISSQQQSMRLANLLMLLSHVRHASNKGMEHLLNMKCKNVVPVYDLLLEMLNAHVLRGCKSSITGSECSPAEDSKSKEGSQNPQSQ
In short: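 ER-beta-UAS-bla HEK293T (GripTite) cells in 2% charcoal-stripped FBS medium were preincubated 6 hr at 37C, dosed with compound, then stimulated with 1 nM E2 (final) for 16 hr; beta-lactamase reporter read by B/G FRET fluorescence after 2 hr substrate loading.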

[3] = qHTS assay to identify small molecule agonists of the androgen receptor (AR) signaling pathway in the presence of an antagonist - cell viability counter screen (AID 1259379; active means well fitted curve in the direction sought with a large enough effect in the repeat runs; an effect the other way counts as inactive or inconclusive; further: nearly all actives have a fitted effect of over 25% in size; further: potency means the concentration at half of the fitted maximal effect)
In short: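 Cytotoxicity counter-screen run in the same wells as the nilutamide-challenged (3.0 µM final) AR agonist assay in MDA-kb2 cells. Compounds tested at 15 concentrations for 16 h, 37 °C without CO2; CellTiter-Fluor fluorescence read.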

[4] = target: Androgen receptor (Homo sapiens) (UniProt P10275); experiment: qHTS assay to identify small molecule agonists of the androgen receptor (AR) signaling pathway in the presence of an antagonist (AID 1259381); further: nearly all actives have a fitted effect of over 15% in size; further: potency means the concentration at half of the fitted maximal effect
Sequence of Androgen receptor (Homo sapiens) (P10275 whole entry, looked up): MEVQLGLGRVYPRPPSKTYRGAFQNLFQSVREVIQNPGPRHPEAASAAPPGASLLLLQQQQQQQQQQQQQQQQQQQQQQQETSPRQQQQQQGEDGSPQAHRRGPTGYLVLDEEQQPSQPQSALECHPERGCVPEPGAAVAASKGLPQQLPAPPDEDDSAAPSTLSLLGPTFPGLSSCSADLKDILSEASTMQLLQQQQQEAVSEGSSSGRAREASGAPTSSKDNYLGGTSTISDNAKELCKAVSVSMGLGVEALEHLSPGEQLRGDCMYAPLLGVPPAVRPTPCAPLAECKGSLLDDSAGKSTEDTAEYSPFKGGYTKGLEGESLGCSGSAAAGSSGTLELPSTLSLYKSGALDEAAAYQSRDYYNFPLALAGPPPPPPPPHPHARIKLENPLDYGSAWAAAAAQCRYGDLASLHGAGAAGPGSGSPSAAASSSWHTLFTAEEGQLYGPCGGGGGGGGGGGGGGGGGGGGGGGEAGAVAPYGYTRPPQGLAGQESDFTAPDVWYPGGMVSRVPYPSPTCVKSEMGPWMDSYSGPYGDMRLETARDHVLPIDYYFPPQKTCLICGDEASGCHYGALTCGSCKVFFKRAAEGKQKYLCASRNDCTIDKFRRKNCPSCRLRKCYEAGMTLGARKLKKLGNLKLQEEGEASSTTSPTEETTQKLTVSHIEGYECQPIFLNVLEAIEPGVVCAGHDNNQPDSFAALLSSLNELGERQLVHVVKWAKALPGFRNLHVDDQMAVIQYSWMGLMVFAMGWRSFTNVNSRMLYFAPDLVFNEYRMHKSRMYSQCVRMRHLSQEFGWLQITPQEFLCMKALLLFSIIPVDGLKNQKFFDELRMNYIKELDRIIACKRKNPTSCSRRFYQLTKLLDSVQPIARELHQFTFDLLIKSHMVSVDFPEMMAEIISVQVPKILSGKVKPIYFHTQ
In short: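 Agonist-mode confirmation run against 3.0 uM final nilutamide: compounds titrated at 15 concentrations onto MDA-kb2 MMTV-luciferase reporter cells. Luminescence measured with ONE-Glo following 16 hr incubation, 37C, 0% CO2.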

[5] = qHTS assay to identify small molecule antagonists of the estrogen receptor beta (ER-beta) signaling pathway - cell viability counter screen (AID 1259382; active means well fitted curve in the direction sought with a large enough effect in the repeat runs; an effect the other way counts as inactive or inconclusive; further: nearly all actives have a fitted effect of over 55% in size; further: potency means the concentration at half of the fitted maximal effect)
In short: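 Cytotoxicity was measured in the same wells by CellTiter-Glo luminescence after 30 min at room temperature. Cells were ER-beta-bla HEK293T in charcoal-stripped serum, given compound together with 1 nM E2 and incubated 16 h at 37C.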

[6] = target: Estrogen receptor (Homo sapiens) (UniProt P03372); experiment: qHTS assay to identify small molecule agonists of the estrogen receptor alpha (ER-alpha) signaling pathway in the presence of an antagonist (AID 1259383); further: nearly all actives have a fitted effect of over 15% in size; further: potency means the concentration at half of the fitted maximal effect; on activation: top concentration of the series differs between compounds
Sequence of Estrogen receptor (Homo sapiens) (P03372 whole entry, looked up): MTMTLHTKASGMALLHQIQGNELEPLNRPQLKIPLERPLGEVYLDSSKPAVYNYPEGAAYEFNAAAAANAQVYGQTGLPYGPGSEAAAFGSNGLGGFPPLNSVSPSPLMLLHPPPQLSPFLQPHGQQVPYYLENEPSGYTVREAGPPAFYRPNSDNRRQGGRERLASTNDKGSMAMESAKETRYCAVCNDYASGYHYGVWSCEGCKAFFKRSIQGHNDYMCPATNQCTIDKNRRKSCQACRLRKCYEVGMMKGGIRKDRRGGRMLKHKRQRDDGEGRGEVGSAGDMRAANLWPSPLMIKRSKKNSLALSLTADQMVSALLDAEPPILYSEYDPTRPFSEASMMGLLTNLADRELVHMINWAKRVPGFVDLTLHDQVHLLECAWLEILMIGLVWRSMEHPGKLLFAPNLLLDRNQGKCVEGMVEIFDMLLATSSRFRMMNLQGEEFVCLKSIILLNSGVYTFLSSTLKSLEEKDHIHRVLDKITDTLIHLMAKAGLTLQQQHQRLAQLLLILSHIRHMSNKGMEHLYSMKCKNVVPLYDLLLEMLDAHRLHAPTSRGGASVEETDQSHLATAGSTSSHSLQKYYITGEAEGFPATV
In short: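 Agonist-mode confirmation run in the presence of 10.0nM (final) ICI-182,780 antagonist. The reporter was ERE-driven luciferase in VM7Luc4E2 cells, grown in charcoal-stripped serum. Cells were exposed to 15-concentration compound series for 22hr, then ONE-Glo luminescence was read.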

[7] = qHTS assay to identify small molecule agonists or antagonists of the thyroid stimulating hormone receptor (TSHR) signaling pathway - wild type cell line counter screen (AID 1259384)
In short: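 Wild-type HEK293 cells were plated 18 h at 37 C/5% CO2, pin-dosed with compound plus Ro20-1724 medium, held 30 min at room temperature, then given cAMP-d2 and anti-cAMP-cryptate; fluorescence was read after 1 h. Fifteen concentrations, triplicate.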

[8] = target: Thyrotropin receptor (Homo sapiens) (UniProt P16473); experiment: qHTS assay to identify small molecule antagonists of the thyroid stimulating hormone receptor (TSHR) signaling pathway (AID 1259385); further: nearly all actives have a fitted effect of over 20% in size; further: potency means the concentration at half of the fitted maximal effect
Sequence of Thyrotropin receptor (Homo sapiens) (P16473 whole entry, looked up): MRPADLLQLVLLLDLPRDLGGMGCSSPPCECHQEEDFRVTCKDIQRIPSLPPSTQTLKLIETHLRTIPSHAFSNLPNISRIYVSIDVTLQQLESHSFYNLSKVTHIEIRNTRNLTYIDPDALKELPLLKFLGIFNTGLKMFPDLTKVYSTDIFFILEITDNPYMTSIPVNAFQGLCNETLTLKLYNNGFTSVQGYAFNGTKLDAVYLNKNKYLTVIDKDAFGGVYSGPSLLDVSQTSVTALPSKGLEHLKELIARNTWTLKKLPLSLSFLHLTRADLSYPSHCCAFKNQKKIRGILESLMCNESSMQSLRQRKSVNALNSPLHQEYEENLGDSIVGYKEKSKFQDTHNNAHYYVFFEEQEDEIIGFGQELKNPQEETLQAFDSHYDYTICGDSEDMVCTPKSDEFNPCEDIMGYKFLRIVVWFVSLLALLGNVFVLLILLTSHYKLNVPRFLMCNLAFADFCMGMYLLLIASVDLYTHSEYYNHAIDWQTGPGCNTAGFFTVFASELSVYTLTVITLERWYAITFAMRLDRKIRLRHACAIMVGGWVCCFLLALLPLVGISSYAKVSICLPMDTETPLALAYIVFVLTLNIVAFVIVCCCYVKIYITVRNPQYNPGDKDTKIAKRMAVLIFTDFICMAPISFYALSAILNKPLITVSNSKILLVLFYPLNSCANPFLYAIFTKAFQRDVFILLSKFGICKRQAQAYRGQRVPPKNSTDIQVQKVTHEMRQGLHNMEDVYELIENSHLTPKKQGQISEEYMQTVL
In short: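 TSHR-HEK293 cells were plated and held 18 h at 37C/5% CO2, then given compound plus Ro20-1724 and stimulated with TSH at 1.5 ng/mL final. After 30 min at room temperature, cAMP was detected with cAMP-d2/anti-cAMP-cryptate (1 h) by fluorescence.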

[9] = qHTS assay to identify small molecule agonists of the estrogen receptor beta (ER-beta) signaling pathway - cell viability counter screen (AID 1259380; active means well fitted curve in the direction sought with a large enough effect in the repeat runs; an effect the other way counts as inactive or inconclusive; further: nearly all actives have a fitted effect of over 30% in size; further: potency means the concentration at half of the fitted maximal effect)
In short: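 Cell viability counter screen: CellTiter-Glo luminescence (30 min, room temperature) measured in the same wells as the beta-lactamase readout, after 16 hr compound exposure at 37C of ER-beta-bla HEK293T cells in 2% charcoal-stripped FBS medium.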

Structure (SMILES) | Potency [1] | Potency [2] | Potency [3] | Potency [4] | Potency [5] | Potency [6] | outcome [7] | Potency [8] | Potency [9] | activation [4] | cAMP activity change [7]
O=C(NC(=O)c1c(F)cccc1F)Nc1cc(Cl)c(OC(F)(F)C(F)F)c(Cl)c1 | inactive | inactive | inactive | inactive | inactive | inactive | inactive | inactive | – | – | –
Cc1cc(N=Nc2ccccc2C)ccc1N | 19.3 µM (active) and inactive | 19.3 µM (active) | 30.6 µM (active) and 34.4 µM (active) | inactive | – | – | inactive | – | 27.3 µM (active) | – | –
SCc1ccco1 | 61.1 µM (active) | – | inactive | inactive | inactive | inactive | inactive | – | inactive | – | –
FC(Cl)(Cl)Cl | inactive | – | inactive | inactive | – | – | inactive | inactive | inactive | – | –
C[CH2][Hg][N]1C(=O)C2C(C1=O)C1(Cl)C(Cl)=C(Cl)C2(Cl)C1(Cl)Cl (stereo unspecified) | 14.6 µM (active) | – | 13 µM (active) | – | 11.6 µM (active) | – | – | – | 9.2 µM (active) | -7.84% [at 19 µM] (inactive) | 11% [at 18.9 µM] (inactive)
CC(C)(c1ccc(O)c(-c2ccccc2)c1)c1ccc(O)c(-c2ccccc2)c1 | 12.2 µM (active) | – | 54.5 µM (active) | inactive | – | inactive | – | – | 27.3 µM (active) | – | –
[Cd+2].[Cl-].[Cl-] | 245 nM (active) and 486 nM (active) | – | inactive | – | 34.7 µM (active) and 54.5 µM (active) | – | – | – | 69.1 µM (active) and 68.6 µM (active) | – | –
CN(CCCC(=O)c1cccnc1)N=O | inactive | – | inactive | inactive | inactive | inactive | inactive | – | inactive | – | –
C[C@@H]1O[C@@H](O[C@@H]2C=C3CC[C@@H]4[C@H](CC[C@]5(C)[C@@H](c6ccc(=O)oc6)CC[C@]45O)[C@@]3(C)CC2)[C@H](O)[C@H](O)[C@H]1O | 16.8 µM (active) | – | inactive | 0.0298 µM (active) | 0.0094 µM (active) | – | inactive | 0.298 µM (active) | 0.0094 µM (active) | – | –
O=[N+]([O-])c1cc(C(F)(F)F)c(Cl)c([N+](=O)[O-])c1Cl | 4.86 µM (active) | – | 27.3 µM (active) | – | 30.6 µM (active) | inactive | inactive | – | 27.3 µM (active) | – | –
CCOCn1c(-c2ccc(Cl)cc2)c(C#N)c(Br)c1C(F)(F)F | 0.611 µM (active) | – | 6.86 µM (active) | – | 34.4 µM (active) | inactive | inactive | – | 27.3 µM (active) | – | –
Oc1ccc(C2(c3ccc(O)cc3)c3ccccc3-c3ccccc32)cc1 | 27.3 µM (active) | – | 34.4 µM (active) | – | 61.1 µM (active) | inactive | inactive | inactive | 48.6 µM (active) | – | –
COc1ccc(N)cc1N | 3.55 µM (active) and 8.29 µM (active) | – | inactive | – | 22.4 µM (active) | – | – | – | 7.08 µM (active) and 13.1 µM (active) | – | –
CC(C)C(=O)Cl | inactive | – | inactive | inactive | inactive | – | inactive | inactive | inactive | – | –
CCCCCCCCCC[N+](C)(C)CCCCCCCCCC | 0.969 µM (active) | – | 54.5 µM (active) | – | 17.2 µM (active) | inactive | inactive | – | 15.4 µM (active) | – | –
O=C1c2ccccc2C(=O)C1C(=O)C(c1ccccc1)c1ccc(Cl)cc1 (stereo unspecified) | 54.5 µM (active) | – | 27.3 µM (active) | inactive | – | inactive | inactive | – | 24.3 µM (active) | – | –
CC(=O)[O-].CC(=O)[O-].[Hg+2] | 0.686 µM (active) | – | 10.9 µM (active) | – | 6.11 µM (active) | – | – | – | 3.06 µM (active) | – | –
N#Cc1ccc(O)cc1 | inactive | – | inactive | inactive | inactive | inactive | inactive | inactive | inactive | – | –
COC12CC[C@@]3(C[C@@H]1C(C)(O)C(C)(C)C)[C@H]1Cc4ccc(O)c5c4[C@@]3(CCN1CC1CC1)[C@H]2O5 (stereo partly specified) | 4.82 µM (active) | – | 60.7 µM (active) | – | 54.1 µM (active) | inactive | inactive | inactive | 27.1 µM (active) | – | –
O=C(Cl)c1ccc(Cl)cc1 | inactive | – | inactive | inactive | inactive | inactive | inactive | inactive | inactive | – | –
CCOC(=O)c1ccccc1S(=O)(=O)NC(=O)Nc1nc(Cl)cc(OC)n1 | inactive | – | inactive | inactive | inactive | inactive | inactive | inactive | inactive | – | –
CC(=[OH+])/C=C(/C)[O-].CC(=[OH+])/C=C(\C)[O-].CC(=[OH+])/C=C(\C)[O-].[Fe] | inactive | – | inactive | – | inactive | inactive | – | – | inactive | – | –
CNC(C)Cc1ccc2c(c1)OCO2 (stereo unspecified) | 18.9 µM (active) | – | inactive | inactive | inactive | inactive | inactive | inactive | inactive | – | –
CN(C)C(=S)[S-].CN(C)C(=S)[S-].[Cu+2] | 1.49 µM (active) | – | 3.33 µM (active) | – | 7.45 µM (active) | – | – | – | 5.92 µM (active) | – | –
C[C@H]1CC[C@@H]2[C@@H](C)[C@H]3[C@H](C[C@H]4[C@@H]5CC=C6CC(O[C@@H]7O[C@H](CO)[C@H](O)[C@H](O[C@@H]8O[C@H](CO)[C@@H](O)[C@H](O)[C@H]8O)[C@H]7O[C@H]7O[C@@H](C)[C@H](O)[C@@H](O)[C@H]7O)CC[C@]6(C)[C@H]5CC[C@]34C)N2C1 (stereo partly specified) | inactive | – | 22.4 µM (active) | – | 25.1 µM (active) | inactive | inactive | 10 µM (active) | 15.8 µM (active) | – | –
CCCCCCCCCCCCCCCCCCn1cc[n+](C)c1 | 0.0542 µM (active) | – | 21.6 µM (active) | inactive | – | inactive | inactive | inactive | 30.5 µM (active) | – | –
CC(=O)Nc1ccc2c(c1)Cc1ccccc1-2 | inactive | – | inactive | – | inactive | 8.77 µM (active) | inactive | inactive | inactive | – | –
